Measurements published in PubChem BioAssay (NCATS).
Activity calls are given as the source filed them. Calls follow the shape of the dose curve; as a rule, active = well fitted curve in the direction sought with a large enough effect; inconclusive = small, poorly fitted or top-dose-only effect, or another doubt; inactive = no such curve, though single readings can be large or run the other way.

target: Alpha-galactosidase (Coffea arabica) (UniProt Q42656); assay: Counterscreen for Glucocerebrosidase Inhibitors: qHTS Assay for Coffee Bean alpha-Galactosidase at pH 4.5 (AID 957); details: purified coffee bean alpha-galactosidase, fluorogenic substrate; series mostly up to 76.9 µM
From the text: NIH Chemical Genomics Center [NCGC]
NIH Molecular Libraries Screening Centers Network [MLSCN]
PI Name: Zheng, Wei [NIH]
Alpha-galactosidase is a homodimeric glycoprotein that hydrolyzes the terminal alpha-galactosyl moieties from glycolipids and glycoproteins. Deficiency of this enzyme results in Fabry Disease with progressive accumulation of globotriaosylceramide and other glycosphingolipids in vascular endothelial cells that causes renal failure, myocardial infarction and stroke, and premature death in patients. It has reported that the improper folding and trafficking of alpha-galactosidase resulted from the genetic mutations may account for a significant numbers of Fabry patients. […] We optimized this coffee bean alpha-galactosidase assay in 1536-well plate format as a counter-screen assay for identifying the selective small molecule inhibitors of other lysosomal enzymes.
NCGC Assay Protocol Summary:
This is a fluorogenic enzyme assay with 4-Methylumbelliferyl alpha-D-galactopyranoside as the substrate and green coffee bean […] (from Sigma-Aldrich) as the enzyme preparation. Upon the hydrolysis of this fluorogenic substrate, the resulting product, […]. 4-Methyllumbelliferone, can be excited at 365 nm and emits at 440 nm which can be detected by a standard fluorescence plate reader. Data were normalized to the controls for basal activity (without enzyme) and 100% activity (with enzyme). In the AC50 values were determined from concentration-response data modeled with the standard Hill equation.
Assay buffer: 50 mM citric acid, 0.005% Tween-20, pH 4.5. (pH 5.9 is an optimal condition for this enzyme assay. This assay in pH 4.5 is used for comparison the inhibitor activities with the human alpha-galactosidase assay)
1536-well assay protocol for the coffee bean alpha-galactosidase:
(1) Add 2 ul/well of enzyme (2 nM final)
(2) Add 23 nL compounds in DMSO solution. The final titration was 0.7 nM to 77 uM.
(3) Add 1 ul of substrate (80 uM final)
(4) Incubate at room temperature for 20 min.
(5) Add 2 ul stop solution (1M NaOH and 1M Glycine mixture, pH 10)
(6) Detect the assay plate in a ViewLux plate reader (PerkinElmer) with Ex=365 nm and Em=440nm.
Keywords: Alpha-galactosidase, Fabry Disease, pharmacological chaperone, chaperone therapy, high throughput screening, alpha-galactosidase inhibitor, MLSMR, MLSCN, NIH Roadmap, qHTS and NCGC

Sequence of Alpha-galactosidase (Coffea arabica) (Q42656 whole entry, looked up): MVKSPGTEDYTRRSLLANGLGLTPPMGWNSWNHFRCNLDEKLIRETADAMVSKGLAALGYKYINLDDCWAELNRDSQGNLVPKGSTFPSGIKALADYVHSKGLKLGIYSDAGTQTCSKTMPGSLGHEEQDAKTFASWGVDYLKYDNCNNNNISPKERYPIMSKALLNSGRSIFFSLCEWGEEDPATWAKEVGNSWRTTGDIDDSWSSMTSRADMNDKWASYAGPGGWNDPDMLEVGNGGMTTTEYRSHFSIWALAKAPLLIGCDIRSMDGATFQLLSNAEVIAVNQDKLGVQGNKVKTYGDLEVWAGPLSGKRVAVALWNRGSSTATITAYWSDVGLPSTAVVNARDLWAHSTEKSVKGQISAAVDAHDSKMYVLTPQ

| SMILES | outcome |
| --- | --- |
| Brc1c(NC2=NCCN2)ccc2nccnc12 | inactive |
| NC(=O)CN1CCCC1=O | inactive |
| Cc1ccc(C(=O)Nc2ccc(S(=O)(=O)O)c3cc(S(=O)(=O)O)cc(S(=O)(=O)O)c23)cc1NC(=O)c1cccc(NC(=O)Nc2cccc(C(=O)Nc3cc(C(=O)Nc4ccc(S(=O)(=O)O)c5cc(S(=O)(=O)O)cc(S(=O)(=O)O)c45)ccc3C)c2)c1 | inactive |
| CC1=C(C)C(=O)C(CCCCC#CCCCC#CCO)=C(C)C1=O | inactive |
| CCC(=O)c1ccc2c(c1)N(CCCN(C)C)c1ccccc1S2 | inactive |
| O=C(O)c1nn(Cc2ccc(Cl)cc2Cl)c2ccccc12 | inactive |
| C[C@H](N)[C@H](O)c1ccc(O)c(O)c1 | inactive |
| COc1ccc2c(c1)c(CC(=O)O)c(C)n2C(=O)c1ccc(Cl)cc1 | inactive |
| O=C(Nc1ccc([N+](=O)[O-])cc1Cl)c1cc(Cl)ccc1O | inactive |
| CC(C)(C)c1ccc(C(O)CCCN2CCC(C(O)(c3ccccc3)c3ccccc3)CC2)cc1 (stereo not given) | inactive |
| CN(C)C(=O)Oc1cccc([N+](C)(C)C)c1 | inactive |
| CSc1ccc(C(=O)c2[nH]c(=O)[nH]c2C)cc1 | inactive |
| COc1ccc(C(=O)N2CCCC2=O)cc1 | inactive |
| CN(C)CCCN1c2ccccc2Sc2ccc(C(F)(F)F)cc21 | inactive |
| NS(=O)(=O)c1cc2c(cc1Cl)NCNS2(=O)=O | inactive |
| CCCCNc1c(C(=O)OCC)c(C)nc2c1cnn2CC | inactive |
| Cc1[nH]c(=O)c(C#N)cc1-c1ccc2nccn2c1 | inactive |
| C[N+](C)(C)CCCCCCCCCC[N+](C)(C)C | inactive |
| c1cc(CN2CCCCC2)cc(OCCCNc2nc3ccccc3s2)c1 | inactive |
| Cn1c(=O)c2c(ncn2C)n(C)c1=O | inactive |

| SMILES | outcome |
| --- | --- |
| Cc1ccc(=O)n(-c2ccccc2)c1 | inactive |
| O=C(c1ccc(F)cc1)C1CCN(CCn2c(=O)[nH]c3ccccc3c2=O)CC1 | inactive |
| Cc1ccc(N(CC2=NCCN2)c2cccc(O)c2)cc1 | inactive |
| O=C(O)CN(CCOCCOCCN(CC(=O)O)CC(=O)O)CC(=O)O | inactive |
| CCCCNc1ccc(C(=O)OCCN(C)C)cc1 | inactive |
| CN1[C@@H]2CC[C@H]1CC(OC(=O)c1c[nH]c3ccccc13)C2 (stereo not given in full) | inactive |
| CCNC(=O)N1CCN(CCCC(c2ccc(F)cc2)c2ccc(F)cc2)CC1 | inactive |
| CCCCC1C(=O)N(c2ccccc2)N(c2ccccc2)C1=O | inactive |
| COc1cc2c(cc1OC)-c1cc(=Nc3c(C)cc(C)cc3C)n(C)c(=O)n1CC2 | inactive |
| O=C1CC2(CCCC2)CC(=O)N1CCCCN1CCN(c2ncccn2)CC1 | inactive |
| Oc1cc(O)c2c(c1)O[C@H](c1ccc(O)c(O)c1)[C@H](O)C2 | inactive |
| N[C@@H](Cc1c[nH]c2ccc(O)cc12)C(=O)O | inactive |
| O=C1NCN(c2ccccc2)C12CCN(CCCC(c1ccc(F)cc1)c1ccc(F)cc1)CC2 | inactive |
| COC(=O)[C@@H](N)Cc1ccc(O)c(O)c1 | inactive |
| CC1=C(CC(=O)O)c2cc(F)ccc2/C1=C\c1ccc(S(C)=O)cc1 (stereo not given) | inactive |
| COc1ccccc1N1CCN(CCCNc2cc(=O)n(C)c(=O)n2C)CC1 | inactive |
| CCc1cccc(N(C)C(N)=Nc2cccc3ccccc23)c1 | inactive |
| Cc1cc(C(C)(C)C)cc(C)c1CC1=NCCN1 | inactive |
| CC1=C(CC(=O)O)c2cc(F)ccc2/C1=C\c1ccc(S(C)(=O)=O)cc1 | inactive |
| CC(C)NCC(O)COc1ccc(COCCOC(C)C)cc1 (stereo not given) | inactive |
